# Data reported in ChEMBL document CHEMBL3988442, “University of Dundee, Small-Polar-MMV Screening Library” (2021).
# For some of these results: Measured potencies and affinities stand elsewhere.
# Assays:
# Parameters in all cases: scale not given: direction of the effect not stated beside the values
# [1] = target: Protein translocase subunit SecA (Escherichia coli (strain K12)) (UniProt P10408); experiment: Assay to Identify E. coli SecA ATPase Inhibitors; assay type: functional; details: 30 µM
# Sequence of Protein translocase subunit SecA (Escherichia coli (strain K12)) (P10408 whole entry): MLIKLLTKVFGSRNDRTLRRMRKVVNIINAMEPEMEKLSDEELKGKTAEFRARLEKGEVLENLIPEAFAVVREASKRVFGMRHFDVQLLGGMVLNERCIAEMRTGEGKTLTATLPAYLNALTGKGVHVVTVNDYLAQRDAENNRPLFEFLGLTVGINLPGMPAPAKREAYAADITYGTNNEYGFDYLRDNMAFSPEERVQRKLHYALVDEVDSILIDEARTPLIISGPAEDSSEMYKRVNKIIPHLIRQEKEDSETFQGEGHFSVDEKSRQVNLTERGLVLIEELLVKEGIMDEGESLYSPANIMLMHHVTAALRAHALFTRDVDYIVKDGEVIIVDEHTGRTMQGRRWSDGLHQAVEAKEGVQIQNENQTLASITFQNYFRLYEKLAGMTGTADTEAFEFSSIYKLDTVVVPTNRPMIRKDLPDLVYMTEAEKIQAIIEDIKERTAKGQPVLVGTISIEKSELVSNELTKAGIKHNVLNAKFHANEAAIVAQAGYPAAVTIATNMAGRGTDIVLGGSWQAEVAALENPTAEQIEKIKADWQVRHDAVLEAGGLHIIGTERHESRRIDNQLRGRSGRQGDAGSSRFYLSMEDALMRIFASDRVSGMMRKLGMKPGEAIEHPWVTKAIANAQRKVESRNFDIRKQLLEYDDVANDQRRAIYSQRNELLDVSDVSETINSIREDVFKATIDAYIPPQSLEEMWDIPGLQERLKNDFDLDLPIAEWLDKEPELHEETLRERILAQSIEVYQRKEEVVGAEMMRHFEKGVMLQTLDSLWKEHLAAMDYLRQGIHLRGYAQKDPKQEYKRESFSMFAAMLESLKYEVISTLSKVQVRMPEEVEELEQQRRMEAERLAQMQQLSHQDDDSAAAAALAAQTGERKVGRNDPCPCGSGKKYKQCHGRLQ
# [2] = target: T1, Ubiquitin-activating enzyme e1, putative (Leishmania donovani (strain BPK282A1)) (UniProt E9BSI1); experiment: Leishmania donovani Ubiquitin Activating Enzyme (LdE1); assay type: functional; details: 30 µM
# T1 sequence (whole entry): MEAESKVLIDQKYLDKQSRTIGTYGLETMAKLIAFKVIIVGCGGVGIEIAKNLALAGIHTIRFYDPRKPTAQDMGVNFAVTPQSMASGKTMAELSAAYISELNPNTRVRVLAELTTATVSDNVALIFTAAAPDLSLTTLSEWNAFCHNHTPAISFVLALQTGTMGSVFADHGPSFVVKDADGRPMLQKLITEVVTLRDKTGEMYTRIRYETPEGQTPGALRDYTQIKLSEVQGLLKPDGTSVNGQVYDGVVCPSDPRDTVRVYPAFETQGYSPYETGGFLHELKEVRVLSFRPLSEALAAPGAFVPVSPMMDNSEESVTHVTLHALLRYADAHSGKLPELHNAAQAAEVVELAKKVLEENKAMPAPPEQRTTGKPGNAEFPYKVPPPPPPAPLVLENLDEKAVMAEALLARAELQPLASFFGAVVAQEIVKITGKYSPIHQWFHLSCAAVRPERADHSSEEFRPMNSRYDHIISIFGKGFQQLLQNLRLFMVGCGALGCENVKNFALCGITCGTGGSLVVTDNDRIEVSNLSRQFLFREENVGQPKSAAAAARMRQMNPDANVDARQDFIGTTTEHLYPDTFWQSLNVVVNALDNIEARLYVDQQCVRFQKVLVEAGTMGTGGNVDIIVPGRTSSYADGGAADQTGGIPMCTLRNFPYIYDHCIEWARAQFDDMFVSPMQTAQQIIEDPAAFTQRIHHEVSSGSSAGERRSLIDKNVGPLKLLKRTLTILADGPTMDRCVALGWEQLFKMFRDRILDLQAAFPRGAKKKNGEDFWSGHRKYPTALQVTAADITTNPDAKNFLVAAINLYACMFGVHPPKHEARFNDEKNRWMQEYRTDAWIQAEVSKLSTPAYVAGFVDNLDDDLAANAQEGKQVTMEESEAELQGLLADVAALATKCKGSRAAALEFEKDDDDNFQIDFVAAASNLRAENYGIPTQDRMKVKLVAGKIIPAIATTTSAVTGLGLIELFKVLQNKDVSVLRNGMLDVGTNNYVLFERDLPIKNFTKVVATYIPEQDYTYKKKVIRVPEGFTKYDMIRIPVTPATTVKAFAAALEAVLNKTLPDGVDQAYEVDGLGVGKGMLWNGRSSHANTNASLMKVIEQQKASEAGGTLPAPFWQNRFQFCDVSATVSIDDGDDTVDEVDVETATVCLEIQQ
# [3] = target: AMP-activated protein kinase, AMPK (Homo sapiens) (UniProt P54646+O43741+P54619+Q9UGJ0+Q9Y478+Q13131+Q9UGI9); experiment: AMP-dependent Kinase enzyme assay. An in vitro enzyme assay that detects ADP turnover that is directly proportional to AMPK activity. This uses naive AMPK that is activated during the assay with MK-8722; assay type: functional; details: 30 µM
# [4] = target: Sialic acid-binding Ig-like lectin 9 (Homo sapiens) (UniProt Q9Y336); experiment: Hs-Siglec9 ALPHAscreen SOP 20170721; details: 10 µM
# Sequence of Sialic acid-binding Ig-like lectin 9 (Homo sapiens) (Q9Y336 whole entry): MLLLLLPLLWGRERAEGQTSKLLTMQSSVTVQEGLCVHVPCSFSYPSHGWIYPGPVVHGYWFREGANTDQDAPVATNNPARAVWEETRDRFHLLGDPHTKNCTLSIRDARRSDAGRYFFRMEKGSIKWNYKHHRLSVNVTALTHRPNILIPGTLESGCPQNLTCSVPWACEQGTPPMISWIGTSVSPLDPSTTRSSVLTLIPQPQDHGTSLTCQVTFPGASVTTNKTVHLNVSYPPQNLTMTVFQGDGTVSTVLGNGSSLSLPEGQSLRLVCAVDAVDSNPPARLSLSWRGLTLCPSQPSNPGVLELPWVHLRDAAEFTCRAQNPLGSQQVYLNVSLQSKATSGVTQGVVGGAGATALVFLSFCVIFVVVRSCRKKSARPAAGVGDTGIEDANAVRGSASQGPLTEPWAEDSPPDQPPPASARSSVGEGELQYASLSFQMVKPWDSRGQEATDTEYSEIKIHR
# Trypanosoma cruzi = experiment: Trypanosoma cruzi phosphomannomutase and mannose-1-phosphate guanylyltransferase assay; assay type: functional; details: 10 µM
# [5] = target: T2, Arginase-2, mitochondrial (Homo sapiens) (UniProt P78540); experiment: in vitro enzyme assay to detect the production of urea directly proportional to the activity of Arginase II; assay type: functional; details: 33.3 µM; note: in the data most compounds retested in dose-response had high values
# T2 sequence (whole entry): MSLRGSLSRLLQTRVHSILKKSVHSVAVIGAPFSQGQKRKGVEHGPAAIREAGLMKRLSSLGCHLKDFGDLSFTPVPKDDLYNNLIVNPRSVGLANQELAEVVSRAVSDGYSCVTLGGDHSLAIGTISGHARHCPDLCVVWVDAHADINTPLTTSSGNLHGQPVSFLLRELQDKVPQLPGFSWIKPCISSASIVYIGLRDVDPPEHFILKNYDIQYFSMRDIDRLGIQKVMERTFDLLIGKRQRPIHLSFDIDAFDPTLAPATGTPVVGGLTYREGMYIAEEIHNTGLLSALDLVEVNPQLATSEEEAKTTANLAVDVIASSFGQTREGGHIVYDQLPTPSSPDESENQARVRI
# [6] = target: T3, Proteasome subunit beta (Trypanosoma cruzi) (UniProt O96673); experiment: Trypanosoma cruzi proteasome chymotrypsin-like activity (TcProtChymo) assay.; note: in the data most compounds retested in dose-response had high values; assay type: functional; details: 9.37 µM
# T3 sequence (whole entry): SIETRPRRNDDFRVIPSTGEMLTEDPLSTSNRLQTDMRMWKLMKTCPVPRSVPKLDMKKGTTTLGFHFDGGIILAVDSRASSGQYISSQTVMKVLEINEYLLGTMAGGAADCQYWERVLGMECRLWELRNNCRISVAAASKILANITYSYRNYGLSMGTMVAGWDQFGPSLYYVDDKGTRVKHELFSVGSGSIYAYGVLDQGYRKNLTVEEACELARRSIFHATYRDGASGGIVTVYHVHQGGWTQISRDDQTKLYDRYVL
# Homo sapiens = species on record: Homo sapiens; experiment: To identify inhibition of the IFN signalling (Jak-Stat) pathway via expression of an eGFP reporter gene under the control of an IFN-stimulated response element (ISRE) containing MxA promoter.; assay type: functional; details: 30 µM
# [7] = target: T4, Tyrosyl-tRNA synthetase, putative (Trypanosoma cruzi (strain CL Brener)) (UniProt Q4DSP6); experiment: Trypanosoma cruzi tyrosyl tRNA synthetase (TcYRS) _High Tyrosine SOP; assay type: functional; details: 30 µM; note: in the data most compounds retested in dose-response had high values
# T4 sequence (whole entry): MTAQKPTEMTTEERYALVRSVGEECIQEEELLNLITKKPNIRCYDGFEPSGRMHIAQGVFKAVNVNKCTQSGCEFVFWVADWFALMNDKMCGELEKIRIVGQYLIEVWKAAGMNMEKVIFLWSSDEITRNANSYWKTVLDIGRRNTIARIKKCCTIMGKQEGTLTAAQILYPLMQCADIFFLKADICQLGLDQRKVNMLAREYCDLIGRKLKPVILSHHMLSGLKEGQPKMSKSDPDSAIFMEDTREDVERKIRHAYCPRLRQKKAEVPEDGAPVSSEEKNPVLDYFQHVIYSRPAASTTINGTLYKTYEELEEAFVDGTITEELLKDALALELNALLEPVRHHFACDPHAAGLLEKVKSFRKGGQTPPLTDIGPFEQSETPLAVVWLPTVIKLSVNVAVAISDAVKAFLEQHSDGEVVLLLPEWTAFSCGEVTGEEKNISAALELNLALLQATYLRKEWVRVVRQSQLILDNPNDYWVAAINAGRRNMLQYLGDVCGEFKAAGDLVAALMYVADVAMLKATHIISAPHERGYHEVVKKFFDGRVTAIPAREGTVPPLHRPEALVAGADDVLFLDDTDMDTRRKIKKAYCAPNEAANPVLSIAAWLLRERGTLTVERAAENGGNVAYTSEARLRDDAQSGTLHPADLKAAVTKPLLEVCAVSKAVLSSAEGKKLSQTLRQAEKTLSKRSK
# [8] = target: T4, Tyrosyl-tRNA synthetase, putative (Trypanosoma cruzi (strain CL Brener)); experiment: Trypanosoma cruzi tyrosyl tRNA synthetase (TcYRS) SOP; assay type: functional; details: 30 µM
# [9] = target: Chromo domain-containing protein 1 (Saccharomyces cerevisiae (strain ATCC 204508 / S288c) (Baker's yeast)) (UniProt P32657); experiment: ScCHD-1 Enzyme Inhibition Assay; assay type: functional; details: 30 µM; note: in the data most compounds retested in dose-response had high values
# Sequence of Chromo domain-containing protein 1 (Saccharomyces cerevisiae (strain ATCC 204508 / S288c) (Baker's yeast)) (P32657 whole entry, the tested form may be a part): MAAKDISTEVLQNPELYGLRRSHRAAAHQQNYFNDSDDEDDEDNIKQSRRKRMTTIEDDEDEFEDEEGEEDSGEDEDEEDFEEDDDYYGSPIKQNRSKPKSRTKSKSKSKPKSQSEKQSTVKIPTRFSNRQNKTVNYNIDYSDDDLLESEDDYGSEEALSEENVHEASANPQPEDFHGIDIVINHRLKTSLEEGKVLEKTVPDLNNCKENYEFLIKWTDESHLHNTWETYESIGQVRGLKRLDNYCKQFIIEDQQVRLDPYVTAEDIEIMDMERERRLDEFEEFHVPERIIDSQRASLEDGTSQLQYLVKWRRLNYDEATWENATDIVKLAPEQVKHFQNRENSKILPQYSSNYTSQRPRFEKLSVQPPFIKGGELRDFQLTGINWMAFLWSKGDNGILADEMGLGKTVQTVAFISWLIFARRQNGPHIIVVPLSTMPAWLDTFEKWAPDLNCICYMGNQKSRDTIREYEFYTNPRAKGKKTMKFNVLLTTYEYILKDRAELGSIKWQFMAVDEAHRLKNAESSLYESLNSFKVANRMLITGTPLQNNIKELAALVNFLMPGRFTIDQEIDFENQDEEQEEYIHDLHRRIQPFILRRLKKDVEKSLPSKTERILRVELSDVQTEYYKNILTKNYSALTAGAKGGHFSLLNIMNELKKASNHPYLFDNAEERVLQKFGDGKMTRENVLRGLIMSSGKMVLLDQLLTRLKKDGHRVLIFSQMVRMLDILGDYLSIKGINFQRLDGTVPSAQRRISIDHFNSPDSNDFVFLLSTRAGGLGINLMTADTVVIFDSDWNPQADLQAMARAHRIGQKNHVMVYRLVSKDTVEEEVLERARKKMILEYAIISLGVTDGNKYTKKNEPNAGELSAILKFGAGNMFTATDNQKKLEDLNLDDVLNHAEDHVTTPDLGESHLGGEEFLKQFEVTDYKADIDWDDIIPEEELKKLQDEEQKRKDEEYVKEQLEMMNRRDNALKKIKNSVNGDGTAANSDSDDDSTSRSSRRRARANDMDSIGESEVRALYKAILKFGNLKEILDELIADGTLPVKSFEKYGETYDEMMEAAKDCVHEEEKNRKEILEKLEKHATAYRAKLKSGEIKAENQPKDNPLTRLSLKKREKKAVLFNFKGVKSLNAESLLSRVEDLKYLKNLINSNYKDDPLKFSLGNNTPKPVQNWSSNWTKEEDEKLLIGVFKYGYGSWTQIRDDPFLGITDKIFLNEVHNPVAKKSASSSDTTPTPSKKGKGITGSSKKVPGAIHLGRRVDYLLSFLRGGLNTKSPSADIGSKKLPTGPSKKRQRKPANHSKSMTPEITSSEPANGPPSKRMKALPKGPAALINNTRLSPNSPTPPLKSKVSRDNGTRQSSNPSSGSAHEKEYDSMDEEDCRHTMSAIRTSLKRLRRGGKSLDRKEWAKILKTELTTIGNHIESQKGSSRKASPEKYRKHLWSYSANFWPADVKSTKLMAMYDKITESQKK
Structure (SMILES),Percent Effect [1] [%],Percent Effect [2] [%],Percent Effect [3] [%],Percent Effect [4] [%],Percent Effect (Trypanosoma cruzi) [%],Percent Effect [5] [%],Percent Effect [6] [%],Percent Effect (Homo sapiens) [%],Percent Effect [7] [%],Percent Effect [8] [%],Percent Effect [9] [%]
O=C(CCO)N1CCOC2(CCCN(C(=O)c3ccco3)C2)C1 (stereo unspecified),2.21,-5.2,0.24,19.9,4.82,4.14,11.3,-33.1,-12.9,-13.6,0.942
Cn1cc(C(=O)N2C[C@@H]3COC[C@]3(COCc3cccnc3)C2)cn1,0.921,13,7.58,1.08,-4.83,11,17.4,3.89,0,8.97,-5.24
c1cnnc(N2CCCC(NCc3nc(C4CC4)no3)C2)c1 (stereo unspecified),-4.19,-2.6,-5.27,7.57,7.18,23.4,11.3,-1.78,16.1,28.4,-2.42
CC(=O)NCCNC(=O)N(C)Cc1ccc2c(c1)OCCO2,-3.01,0,-0.74,-6.13,-4.92,6.1,1.79,7.44,4.95,13.4,-1.92
Cc1nc(N2CCCC2)nc2c1CN(C(C)C)CC2,-5.79,21.3,-1.49,4.47,3.28,-51.8,1.71,-7.95,6.25,17.5,-11.2
CCOCCN1CCN(Cc2cccc(C(=O)N(C)C)c2)CC1,-10.3,0,-8.88,18,9.38,-2.03,0,2.86,6.93,23.2,46.2
Cc1cccc(-c2nc(C)nn2CC(=O)N(C)C2CC2)c1,-4.92,15.6,4.09,7.36,3.18,-3.2,3.55,5.06,6.8,21.9,-3.56
Cc1ccc(C2CCCCCN2Cc2cn(C)nc2C)cc1 (stereo unspecified),-2.53,5.2,1.3,6.91,4.83,1.94,5.92,-15,8.47,19.2,-11.2
COCc1nc(C(=O)N2CCCC2c2noc(C(C)C)n2)cs1 (stereo unspecified),-3.95,1.27,8.09,-0.11,-1.74,3.66,-0.343,3.65,3.12,5.06,11.7
CN(C)CCN1CCO[C@H]2CN(Cc3cnn(C)c3)C[C@H]21,-3.56,0,-1.78,7.45,-4.2,2.73,2.83,-0.175,5.38,11.1,-3.54
CN1CCCN(C(=O)NCc2csc(Br)c2)CC1,-5.63,10.8,-0.581,13.3,0.0929,3.88,3.05,15.4,6.93,18.3,-0.533
